# Measured values reported in PubChem BioAssay AID492952 (Southern Research Specialized Biocontainment Screening …, 2010).
# About 1,500 (65%) of roughly 2,300 compounds were called active. How the calls were made is not given here. So high a share suggests a set chosen from earlier hits. The list shows a part of the results. Results with a measured potency or affinity are listed apart.
# Experiment: replicating M. tuberculosis growth inhibition, dose response, non-replicating M. tuberculosis project, H37Rv (AID 492952);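 further: Mycobacterium tuberculosis grown in culture; growth inhibition read after a week of incubation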
# Settings: series mostly up to 50 µM
row,Structure (SMILES),outcome
1,COCC(=O)Nc1ccccc1NC(C)=O,inactive
2,Cc1cccc(NC(=O)CO/N=C/c2ccc3c(c2)OCO3)c1,inactive
3,COc1ccc(C(=O)CCNc2ccc(F)cc2)cc1,inactive
4,CCOC(=O)C(=CNNc1cccc(Cl)c1)C(=O)OCC,inactive
5,O=C(CN1CCN(c2ccccc2)CC1)Nc1nnc(-c2ccccc2)s1,inactive
6,CCc1nnc(NC(=O)CN2CCN(Cc3ccc(F)cc3)CC2)s1,inactive
7,O=C(O)c1ccccc1C(=O)NNc1ccc(F)cc1,inactive
8,CCOC(=O)c1ccc(N=C(CC)c2c(O)n(C)c(=O)n(C)c2=O)cc1,inactive
9,CCOC(=O)c1ccc(NC2OC(=O)c3ccccc32)cc1 (centres undefined),inactive
10,Nc1scc(-c2ccncc2)c1Cl,inactive
11,CC(C)Oc1ccc(CNC(=O)Oc2ccccc2)cc1,inactive
12,COc1ccc(C(C)NC(=O)CCc2ccccc2)cc1 (centres undefined),inactive
13,C/C(=N\NC(=O)c1ccccc1O)C1C(=O)c2ccccc2C1=O,inactive
14,O=C(O)CCCCCN1C(=O)CSC1=S,inactive
15,Cc1cccc(CC(=O)NCC2CCCCC2)c1,inactive
16,Clc1ccccc1CSc1nnc([C@@H]2CCCN2)o1,inactive
17,S=c1[nH]c2ccccc2o1,inactive
18,Cc1cc(OCCOCCNCc2ccccc2)ccc1C(C)C,inactive
19,Cc1ccc(CNCc2cc(Cl)ccc2O)cc1,inactive
20,COc1ccc(NCC(=O)N2CCCC2)cc1Cl,inactive
21,CC(=O)c1ccc(NC(=O)CCc2ccc(C)o2)cc1,inactive
22,CCc1ccc(NC(=O)CCc2ccc(C)o2)cc1,inactive
23,FC(F)(F)c1nc(SCc2ccc(Cl)cc2Cl)n[nH]1,inactive

row,Structure (SMILES),outcome
1,Clc1ccc(SCCCCn2ccnc2)cc1,inactive
2,Cc1ccc(OCCCCn2ccnc2)c([N+](=O)[O-])c1,inactive
3,CCCCOc1ccc(CSCCN)cc1Cl,inactive
4,CCc1ccc(OCCCC(=O)Nc2nccs2)cc1,inactive
5,O=C(COc1ccc2ccccc2c1)NNC(=O)c1cccs1,inactive
6,CCCCCCCCCCn1cc(C(C)=O)c(=O)[nH]c1=O,inactive
7,CCOC(=O)Cc1cc(=O)n2[nH]cc(-c3ccc(Cl)cc3)c2n1,inactive
8,CCOC(=O)C1(O)CC(C)=NN1C(=O)c1cccc(Br)c1 (centres undefined),inactive
9,N#Cc1ccc(N=c2ssnc2Cl)cc1,inactive
10,CC1(C)C[C@H]2C=C(C=O)[C@]3(C=O)C[C@]3(C)[C@H]2C1,inactive
11,CCc1nnc(N/N=C/c2c(F)cccc2Cl)n1N,inactive
12,CC(C)(C)c1cc(CN2CCC(O)CC2)cc(C(C)(C)C)c1O,inactive
13,O=C(COc1ccc(Cl)cc1)Nc1ccccc1Cl,inactive
14,O=C(COc1ccc(Br)cc1)N/N=C1/SCC(=O)N1Cc1ccccc1,inactive
15,COc1ccc(NC(=O)COc2ccc3c(c2)CCC3)cc1,inactive
16,O=C(COC(=O)c1cccc([N+](=O)[O-])c1)NCc1cccs1,inactive
17,Cc1ccc(OCC(=O)N2CCCc3ccccc32)cc1,inactive
18,O=C(COc1ccc(Cl)cc1)OCC(=O)N1CCCc2ccccc21,inactive
19,Cn1c(SCc2c(F)cccc2Cl)nc2c(c1=O)SCC2,inactive
20,COc1cccc(/C=N/NC(=O)c2ccoc2C)c1O,inactive
21,Cc1ccc(C(=O)N/N=C/C=C/c2ccccc2)cc1,inactive
22,CCc1ccc(N=CC2=C(O)CC(c3ccco3)CC2=O)cc1 (centres undefined),inactive
23,CC(=O)N(c1nnc(-c2ccc(C)cc2)s1)C1CCCC1,inactive

row,Structure (SMILES),outcome
1,O=C(NCCC1=CCCCC1)c1ccc(Br)o1,inactive
2,O=C(NCCC1=CCCCC1)c1ccc(F)cc1,inactive
3,COc1ccccc1-c1cc(SC)c(C#N)c(=O)o1,inactive
4,COc1ccccc1-c1nnc(-c2ccc(C)cc2)o1,inactive
5,FC(F)(F)c1ccc(NCCc2ccccc2)nc1,inactive
6,O=C(COC(=O)c1cccc(C(F)(F)F)c1)NCc1ccccc1,inactive
7,CCOC(=O)Cc1csc(NC(=O)COc2ccc3c(c2)CCC3)n1,inactive
8,Nc1nnc(SCCCC(=O)c2ccc(Br)cc2)s1,inactive
9,O=C(CNC(=O)c1ccc(Br)cc1)c1ccc(Br)cc1,inactive
10,Cc1cccc(C)c1NC(=O)c1sc(N)nc1-c1ccccc1,inactive
11,Cc1ccc(C(=O)N/N=C\c2ccc[nH]2)cn1,inactive
12,COc1cccc(/C=N/N2C(=O)CSC2=S)c1O,inactive
13,O=C(N/N=C\c1ccco1)c1cncc(Br)c1,inactive
14,Cc1ccc(C(=O)c2cncc(Br)c2)cc1,inactive
15,Nn1c(SCCOc2ccc(Cl)cc2)nnc1-c1cccnc1,inactive
16,CSCCC(=O)N1CCCC(N2CCN(c3cccc(C(F)(F)F)c3)CC2)C1 (centres undefined),inactive
17,COC(=O)c1ccc(CO/N=C/c2ccc(OC)cc2)o1,inactive
18,CCCNC(=O)c1ccc(COc2ccc(C)cc2)o1,inactive
19,Cc1cccc2c(CC(=O)O)noc12,inactive
20,O=C(NNc1ccc([N+](=O)[O-])cc1)c1ccccc1Cl,inactive
21,CC1(C)CC(=O)c2cc(C(=O)NNc3ccccc3)c(=O)n(-c3ccccc3)c2C1,inactive
22,Clc1ccc2c(N3CCCC3)ccnc2c1,inactive
23,Cc1ccc(O)c(C(=O)c2cc(C#N)c(=O)n(-c3nccs3)c2)c1,inactive

row,Structure (SMILES),outcome
1,Cn1c(=O)c2c(=O)cc(NNC(=O)CC#N)[nH]c2n(C)c1=O,inactive
2,Cc1ccc(/C=C2\SC(=S)N(C3CCS(=O)(=O)C3)C2=O)o1 (centres undefined),inactive
3,Cc1ccsc1C(=O)OCC(=O)NCCC1=CCCCC1,inactive
4,O=C(COC(=O)c1cccs1)NCCC1=CCCCC1,inactive
5,O=C(Nc1nnc(-c2ccc(Cl)cc2)o1)c1cccc(N2C(=O)CCC2=O)c1,inactive
6,Cc1ccc(N=N/C(=C\O)C(=O)c2ccncc2)cc1,inactive
7,O=C(c1ccc(Cl)cc1)c1nnc(-c2ccncc2)o1,inactive
8,CC1(c2nnc(-c3ccccc3)o2)CC(c2ccc(Cl)cc2)=NO1 (centres undefined),inactive
9,FC(F)(F)c1ccc(-c2nnc(-c3cccnc3)o2)cc1,inactive
10,CCOc1ccc(CC(=O)N2N=C(C)CC2(O)C(F)(F)F)cc1 (centres undefined),inactive
11,CC1=NN(C(=O)COc2ccccc2)C(O)(c2ccccc2)C1 (centres undefined),inactive
12,Nc1nonc1C(=O)NCCN=Cc1cc(Cc2ccccc2)cc(Br)c1O,inactive
13,Cc1nn(C)cc1/C=N/NC(=O)c1sc2ccccc2c1Cl,inactive
14,Cc1occc1C(=O)N/N=C/c1ccc[nH]1,inactive
15,Cc1cc(C(=O)N/N=C/C=C/c2ccccc2)c(C)o1,inactive
16,O=C1/C(=C/c2ccco2)CCC1C1CCCC1 (centres undefined),inactive
17,Cc1cccc2nc(-c3cccnc3)c(NCCC(C)C)n12,inactive
18,CC1=NN(C(=O)c2ccc(C)o2)C(O)(c2ccccc2)C1 (centres undefined),inactive
19,Cc1ccc2nc3c(c(N)c2c1)CCN3c1ccccc1,inactive
20,O=C(CCC1CCCCC1)NCc1cccs1,inactive
21,CCc1ccc(OCC(=O)c2c(O)c3ccccc3oc2=O)cc1,inactive
22,C=CCN=C1SC(CC)C(=O)N1S(=O)(=O)c1ccc(C)cc1 (centres undefined),inactive
23,COc1ccc(CN=C2NN=C(c3ccc(Cl)cc3)CS2)cc1,inactive

row,Structure (SMILES),outcome
1,c1ccc(Cn2c(SCCN3CCOCC3)nnc2-c2cccnc2)cc1,inactive
2,O=C(O)c1ccc(CN2C(=O)CSC2=S)cc1,inactive
3,CN(C)CCN1C(=O)c2oc3ccccc3c(=O)c2C1c1cccc(Br)c1 (centres undefined),inactive
4,CC12CC3CC(C)(C1)CC(C(=O)N1CCCC1)(C3)C2,inactive
5,Cc1ccc(NC(=O)CNc2ccc(OC(C)C)cc2)cc1,inactive
6,Cc1ccc(NC(=O)COc2ccccc2)cc1Cl,inactive
7,CNCc1ccccc1Sc1cc(O)ccc1O,inactive
8,CC1(C)CC(=O)C2=C(C1)OC(N)=C(C#N)C2C#Cc1ccccc1 (centres undefined),inactive
9,CCOC(=O)Cc1ccc(NCc2ccc(Cl)cc2)cc1,inactive
10,Cc1ccccc1OCCC(=O)OCC(=O)NNC(=O)c1cccs1,inactive
11,CC1=NN(C(=O)COc2ccccc2C)C(O)(c2ccc(Cl)cc2)C1 (centres undefined),inactive
12,CC1=CC(C)(C)Nc2ccc(OC(=O)CN3C(=O)c4ccccc4C3=O)cc21,inactive
13,Cc1ccc2c(c1)C(=O)C(=O)N2CCCOc1ccccc1,inactive
14,N=c1oc2ccccc2cc1C(=O)Nc1ccccc1,inactive
15,c1ccc(OCc2nnc3sc(-c4cccs4)nn23)cc1,inactive
16,O=c1[nH][nH]c(-c2ccccc2O)c1C(C[N+](=O)[O-])c1cccc(Cl)c1 (centres undefined),inactive
17,Clc1ccc(OC2CCN(Cc3nc(CC4CC4)no3)CC2)cc1,inactive
18,CCOc1ccc(OCC(=O)OCc2cc(=O)n3cc(Br)ccc3n2)cc1,inactive
19,CCOC(=O)Cn1nc(/C=C/c2ccccc2)ccc1=O,inactive
20,O=C(CNC(=O)c1ccccc1)OC1CCCCC1,inactive
21,COc1ccc(-c2nnn(Cc3ccccc3)n2)cc1,inactive
22,O=C1CC(Sc2ncccn2)C(=O)N1c1ccccc1C(F)(F)F (centres undefined),inactive
